Most compounds without a hit are left out; they make up all but 1.5% or so of the library.
CRFBP-R2 block: antagonists of CRF-BP/CRF-R2 complex, primary screen, cell-based, HEK293, calcium dye fluorescence, uHTS; CRF-induced calcium fluorescence; inhibition, % at 11.8 µM; actives 0.59% (n = 350,000); AID 588475, 2011;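 active = inhibition of the ligand-induced calcium signal above about 50% at the single tested concentration, limit read from the data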
CRFR2-BP ag: agonists of CRF-BP/CRF-R2 complex, primary screen, cell-based, HEK293, calcium dye fluorescence, uHTS; CRF-binding protein / CRF receptor 2 complex (human); calcium dye fluorescence (FLIPR); percent of saturating CRF peptide response; activation, % at 13.2 µM; actives 0.46% (n = 350,000);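 active = activation of at least 50%, plus an integration ratio under a set limit after plate pattern correction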;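 note: plate controls were neutral control wells without compound for no effect and CRF at EC100 for full effect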
IDE cell activ: human IDE activators in live cells, primary screen, fluorescence polarization, HEK cells, FAbeta-B substrate; Insulin-degrading enzyme (Homo sapiens), P14735; FAbeta-B cleavage; 0% vehicle, 100% cell-free pure enzyme wells; activation, % at 5.96 µM; actives 0.073% (n = 340,000); AID 493087, 2011;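 active = activation above the mean of all tested compounds plus 3 SD, set per screening campaign, cut at about 17% in these data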
Target sequence (P14735 whole entry, looked up): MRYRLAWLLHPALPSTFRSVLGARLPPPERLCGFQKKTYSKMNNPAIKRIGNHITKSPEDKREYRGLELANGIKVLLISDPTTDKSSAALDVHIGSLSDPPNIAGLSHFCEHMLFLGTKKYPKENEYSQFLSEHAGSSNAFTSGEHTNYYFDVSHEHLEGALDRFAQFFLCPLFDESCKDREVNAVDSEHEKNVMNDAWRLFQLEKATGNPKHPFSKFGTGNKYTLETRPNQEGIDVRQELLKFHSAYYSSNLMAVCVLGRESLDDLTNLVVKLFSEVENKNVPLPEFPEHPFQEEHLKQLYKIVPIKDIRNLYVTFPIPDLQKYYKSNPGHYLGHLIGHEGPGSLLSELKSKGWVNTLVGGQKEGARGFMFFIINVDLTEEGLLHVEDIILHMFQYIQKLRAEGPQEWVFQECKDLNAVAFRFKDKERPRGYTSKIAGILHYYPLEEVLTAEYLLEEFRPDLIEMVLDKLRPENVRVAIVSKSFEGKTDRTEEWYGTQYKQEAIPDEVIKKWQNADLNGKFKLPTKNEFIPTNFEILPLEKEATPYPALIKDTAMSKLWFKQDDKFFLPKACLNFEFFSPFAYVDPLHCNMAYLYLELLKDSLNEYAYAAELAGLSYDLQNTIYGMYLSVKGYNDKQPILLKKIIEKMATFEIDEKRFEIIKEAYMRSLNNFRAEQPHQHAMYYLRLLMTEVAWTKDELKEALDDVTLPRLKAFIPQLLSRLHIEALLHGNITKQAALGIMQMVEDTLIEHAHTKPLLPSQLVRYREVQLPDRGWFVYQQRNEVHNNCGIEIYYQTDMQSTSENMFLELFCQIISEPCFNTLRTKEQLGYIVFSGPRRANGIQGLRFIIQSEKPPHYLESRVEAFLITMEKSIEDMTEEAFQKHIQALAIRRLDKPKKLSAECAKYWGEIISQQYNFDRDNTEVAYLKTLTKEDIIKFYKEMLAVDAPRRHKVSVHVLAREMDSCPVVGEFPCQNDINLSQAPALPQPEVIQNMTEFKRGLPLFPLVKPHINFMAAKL
RTF Ca sens act: cardiac RTF calcium sensitivity activators, primary screen, biochemical, IANBD-TnC fluorescence, EC20 calcium | actives 0.24% (n = 340,000) | activation, % at 7.2 µM | AID 493008, 2010 | IANBD-labeled TnC RTF fluorescence at EC20 calcium; 0% EC20 calcium, 100% full calcium;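 active = activation above the mean over all tested compounds plus 3 SD, cut at about 30% in these data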;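 note: rise in fluorescence read as greater calcium sensitivity of cardiac thin filaments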
RTF Ca sens inh: cardiac RTF calcium sensitivity inhibitors, primary screen, biochemical, IANBD-TnC fluorescence, EC70 calcium; actives 0.12% (n = 340,000); IANBD-labeled cardiac RTF, Ca2+ fluorescence; inhibition, % at 7.15 µM;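 active = inhibition above the mean inhibition of all tested compounds plus 3 SD, cut at about 17% in these data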;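 note: assay run at fixed EC70 calcium of 1.6 mM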
IDE inh: human IDE inhibitors in live cells, primary screen, fluorescence polarization, HEK cells, FAbetaB substrate; actives 0.41% (n = 320,000); FAbetaB cleavage; Insulin-degrading enzyme (Homo sapiens), P14735; inhibition, % at 5.59 µM;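 active = percent inhibition above the average of all tested compounds plus 3 SD, set per screening campaign, cut at about 16% in these data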;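 note: IDE supplied by intact live HEK cells; FP after avidin binding of uncleaved biotin substrate so inhibition keeps polarization high; 0% = DMSO wells and 100% = 60 µM reference IDE inhibitor Ii1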
IDE cell inh cf: human IDE inhibitors in live cells, confirmation, fluorescence polarization, HEK cells, FAbetaB substrate; shares compounds with IDE inh; FAbetaB cleavage; inhibition, % at 5.59 µM; actives 51% (n = 1,200);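 active = mean inhibition across triplicate wells above the cutoff set by the earlier primary insulin-degrading enzyme screen, cut at about 16% in these data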;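 note: 0% = DMSO wells and 100% = 60 µM reference IDE inhibitor Ii1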
HEK cytotox: cytotoxicity in HEK cells, cytotoxicity control for IDE inhibitor project, cell-based, luminescence. shares compounds with IDE inh. inhibition, % at 5.59 µM. actives 28% (n = 1,200). HEK293 cytotoxicity, ATP luminescence. AID 449730, 2010; in the data active = inhibition above about 22%;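 note: 0% = vehicle wells and 100% = reference cytotoxic drug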
* marks the source's active call; other numbers are inactive results; . = no result given.

SMILES	CRFBP-R2 block	CRFR2-BP ag	IDE cell activ	RTF Ca sens act	RTF Ca sens inh	IDE inh	IDE cell inh cf	HEK cytotox
Oc1ccc(Cl)cc1/C=N/c1nccs1	-3	4	-5	-1	-5	0	.	.
O=C(CCCc1c[nH]c2ccccc12)NCc1ccccc1C(F)(F)F	2	1	-1	-5	-4	-4	.	.
CCCCC(=O)N1CCN(c2nc3ccc(Br)cc3s2)CC1	-3	2	-22	1	-10	25*	8	42*
Cc1ccc(C(=O)OCC(=O)NC2CCCCCC2)c(C)c1	3	-2	5	-6	3	.	.	.
COc1ccc(NC(=O)CN2CCN(c3c(C)cccc3C)CC2)cc1	8	0	1	3	-10	11	.	.
COC(=O)[C@@H](Cc1c[nH]c2ccccc12)NCc1ccc(B(O)O)cc1	0	-1	-1	-1	1	.	.	.
O=C(CCCCl)Oc1ccc2cc(-c3ccc4ccccc4n3)c(=O)oc2c1	-94	106*	-49	2	-15	37*	52*	4
COc1cc2c(cc1CNC[C@H]1O[C@@H](n3ccc(N)nc3=O)[C@H](O)[C@@H]1O)OCO2	41	1	.	.	.	.	.	.
CC(=O)c1cccc(S(=O)(=O)Nc2ccc3nc(C)sc3c2)c1	1	-1	4	-2	-3	1	.	.
COc1ccc(OC)c(C2C(C(C)=O)=C(C)Nc3ncnn32)c1 (centres undefined)	3	-3	0	-2	-9	3	.	.
CC(C)NS(=O)(=O)c1ccc(NC(=S)NC(=O)c2ccc(-c3ccccc3)cc2)cc1	-14	-3	-49	-3	-1	39*	25*	37*
O=C(COc1ccc2c3c(c(=O)oc2c1)CCC3)N1CCCC1	0	-1	7	-2	-2	0	.	.
Cc1cccc(NS(=O)(=O)c2ccc(C)c(C(=O)NCC(c3ccco3)N3CCCCC3)c2)c1 (centres undefined)	-4	0	1	-4	-9	.	.	.
O=C(Cn1nc(-c2ccccc2)oc1=O)OCC(=O)c1ccc(F)c(F)c1	7	-1	-1	-1	-2	-3	.	.
Cc1nnsc1C(=O)N/N=C/c1ccc2ccccc2c1O	-170	147*	-73	6	-11	90*	114*	113*
Cc1ccc(NC(=O)O/N=C/c2ccc(F)cc2)cc1	0	1	-1	37*	-6	-2	.	.
CCCCn1nc(-c2ccccc2)c2nc3ccccc3nc21	.	.	.	.	.	1	.	.
O=C(NN1C(=O)/C(=C/c2ccc(O)c(O)c2)SC1=S)c1ccccc1	-24	11	-43	8	0	43*	87*	17
CC1=NN(C(N)=S)C(=O)C1N=Nc1ccccc1C(=O)O (centres undefined)	7	1	6	3	0	-7	.	.
Cc1ccc(-c2nc3ccccc3[nH]2)cc1NC(=S)NC(=O)c1ccccc1Br	-1	-4	-16	-1	-13	18*	14	31*
Cc1cc(C)nc(/N=C(\N)Nc2ccc(S(=O)(=O)O)cc2)n1	1	-1	.	.	.	.	.	.
O=C(Nc1ccc(OCC(F)(F)C(F)F)c(C(F)(F)F)c1)c1ccccc1	1	1	2	-14	-5	2	.	.
Cc1ccc(-n2c(SCC(=O)N3CCOCC3)nnc2-c2cccnc2)cc1C	2	-2	-12	3	-2	19*	6	8

Screening results (PubChem)
